Screening results as filed in PubChem BioAssay.
In the library only some 31% were active in any assay of this set; here they are far more common.
PLAP activator – activates human placental alkaline phosphatase; purified PLAP enzyme, luminescent substrate read-out; hits give high values; activation fold at 20 µM; 96,000 compounds, 1.2% hits; AID 696; in the data active means activation fold above about 2
CYP2C9 act – activators of human CYP2C9; P11712; recombinant CYP2C9, luciferin-H conversion, luminescence; hits give high values; factor 1 = untreated enzyme, 0 = blocked; activation factor at 5 µM; 96,000 compounds, 1.4% hits; AID 1024;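 active means activation factor of 2 or more for CYP2C9 at a 5 µM dose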
CYP2C9 inhib – human CYP2C9 inhibition. P11712. CYP2C9 Supersomes, luciferin-H conversion, luminescence. inhibition, % at 5 µM. 96,000 compounds, 20% hits. AID 777;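 active means blocking of liver enzyme CYP2C9 beyond about 50% at 5 µM, limit read from the data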
CYP2C19 act – cytochrome P450 2C19 (human) activation. activation factor at 5 µM. 96,000 tested, under 10 active. recombinant CYP2C19, luciferin-H EGE luminescence; hits give high values; 0 = fully inhibited enzyme, 1 = untreated enzyme. P33261;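 active means activation factor of at least 2 at 5 µM in the primary screen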
Target sequence (P33261 whole entry, looked up): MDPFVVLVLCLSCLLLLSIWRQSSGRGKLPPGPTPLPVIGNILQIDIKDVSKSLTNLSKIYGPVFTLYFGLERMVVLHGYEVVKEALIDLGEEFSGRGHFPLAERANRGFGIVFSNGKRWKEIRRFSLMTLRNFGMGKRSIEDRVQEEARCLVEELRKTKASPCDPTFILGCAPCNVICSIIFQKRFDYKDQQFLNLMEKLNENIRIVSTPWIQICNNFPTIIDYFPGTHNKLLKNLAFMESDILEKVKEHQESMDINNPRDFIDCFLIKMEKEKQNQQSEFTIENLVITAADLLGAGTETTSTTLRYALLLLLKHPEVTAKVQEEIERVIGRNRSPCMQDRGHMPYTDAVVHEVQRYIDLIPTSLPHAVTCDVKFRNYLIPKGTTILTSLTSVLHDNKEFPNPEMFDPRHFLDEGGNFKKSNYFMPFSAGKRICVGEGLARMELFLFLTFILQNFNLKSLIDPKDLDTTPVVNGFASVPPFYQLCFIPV
CYP2C19 inhib – blocks human cytochrome P450 2C19; P33261; CYP2C19 Supersomes, luciferin-H EGE luminescence, 30 min; inhibition, % at 5 µM; 96,000 compounds, 21% hits; AID 778;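 active means CYP2C19 inhibition above a set limit at 5 µM in the primary screen, cut at about 50% in these data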
Of the large screens only hits and unclear results are named; the others gave an inactive call.

CCn1c(SCC(=O)c2cc(OC)ccc2OC)nnc1C(C)C	CYP2C19 inhib 98.7
COc1ccc(CC(=O)NC(=S)Nc2ccc(S(=O)(=O)NC(C)(C)C)cc2)cc1	none
CCCCn1c(-c2ccc([N+](=O)[O-])cc2)n[nH]c1=S	none
N#Cc1ccc(C(c2nnnn2C2CCCC2)N2CCC(Cc3ccccc3)CC2)cc1 (stereo unspecified)	CYP2C19 inhib 56
O=C(N/N=C/c1cccnc1)C1CCCN(S(=O)(=O)c2ccccc2)C1 (stereo unspecified)	none
COc1ccc(OC)c(C(c2nnnn2CCC(C)C)N2CCN(C(=O)c3ccco3)CC2)c1 (stereo unspecified)	CYP2C9 inhib 74, CYP2C19 inhib 67
CC(=O)/C(=N/Nc1ccccc1C)N1CCOCC1	none
O=C(O)c1ccccc1NS(=O)(=O)c1cccc(C(F)(F)F)c1	CYP2C9 inhib 51, CYP2C19 inhib 60
CN(C)CCNc1nc2c(c(=O)[nH]c(=O)n2C)n1CC(O)COc1ccc(Cl)cc1Cl (stereo unspecified)	none
Nc1nc(N)nc(-c2ccccn2)n1	none
COC(=O)c1[nH]c2cccc(OC)c2c1NC(=O)CCN1CCC(C(N)=O)CC1	none
CC(=O)NCCn1c(SCC(=O)NCc2ccco2)nc2ccccc2c1=O	CYP2C19 inhib 85.0
CCCCC(=O)Nc1nn(C)c2nc3c(C)cccc3cc12	none
O=C(CSc1cccc2cccnc12)N1CCCC1	none
O=C(CSc1nnc(-c2ccco2)n1CC1CCCO1)N1CCCCC1 (stereo unspecified)	CYP2C19 inhib 52.1
CC(c1ccco1)N(C(=O)CSc1ccc(Br)cc1)c1ccccn1 (stereo unspecified)	CYP2C9 inhib 89.8, CYP2C19 inhib 97.7
O=C(c1ccccc1)N1CCN(c2ccc(Cl)cc2)CC1	CYP2C9 inhib 68.1, CYP2C19 inhib 98.0
C/C=C/c1ccc(OCCCNC(C)CC)c(OC)c1 (stereo unspecified)	none
Brc1ccc(OCc2nc(-c3ccccn3)n[nH]2)cc1	PLAP activator 2.2, CYP2C9 inhib 62, CYP2C19 inhib 71
CN(c1cccc(NC(=O)Cc2ccccc2)c1)S(C)(=O)=O	none
CCCCn1nnnc1NCc1cccnc1	CYP2C19 inhib 70.3
CCN(C1CCCCC1)S(=O)(=O)c1ccc(OC)c(C)c1	CYP2C9 act 2.1, CYP2C19 inhib 75
CCOC(=O)c1c(C)oc2c1c(C=NC1CCS(=O)(=O)C1)c(O)c1ccccc12 (stereo unspecified)	none
CC(C)OP(=O)(OC(C)C)C(NC(=O)c1ccc(Br)cc1)c1ccccc1 (stereo unspecified)	none
Cn1c(=O)c2c(nc(Sc3nc4ccccc4n3CC(=O)N3CCCCC3)n2C)n(C)c1=O	none
COc1cccc(CNc2nc3nc(C)cc(C)n3n2)c1	none
CC1(C)C(=O)OC(c2c(F)c(F)c(F)c(F)c2F)C2(CCCCC2)C1=O (stereo unspecified)	none
Cc1cc(N2CCN(S(=O)(=O)c3ccc4c(c3)OCCO4)CC2)n2ncnc2n1	none
CC(=O)NC(C)C(=O)OCc1ccc(Cl)cc1Cl (stereo unspecified)	CYP2C9 act 2.7, CYP2C19 inhib 59
CCN(CC)S(=O)(=O)c1cccc(-c2nnc(SCC#N)n2Cc2ccccc2)c1	none
COc1ccc(N2Cc3cccc(C(=O)O)c3C2=O)cc1	none
Cc1ccc(Cl)cc1NC(=O)N[C@@H](C)C(=O)O	none
CCn1c(SCC(=O)c2ccccc2)nc2c(c1=O)SC(C)C2 (stereo unspecified)	CYP2C9 inhib 89.9
COCCOC(=O)C1=C(C)NC2=C(C(=O)CC(c3cccs3)C2)C1c1ccsc1 (stereo unspecified)	CYP2C9 inhib 59.6, CYP2C19 inhib 58.3
Fc1ccccc1NC(=S)N/N=C/c1ccccc1Br	none
Cn1nc(C(=O)NC2CCCCC2)c2ccccc2c1=O	none
CCC(CC)C(=O)Nc1cccc(S(=O)(=O)c2cccc(NC(=O)C(CC)CC)c2)c1	none
COc1cc(NC(=O)C2CCCCC2)c2ncccc2c1	CYP2C9 act 2.1
CCOC(=O)Cc1c(C)nc2c(C#N)c[nH]n2c1=O	none
CCCCCn1c(N)c(-c2nc3ccccc3s2)c2c([N+](=O)[O-])nn(C)c(=O)c21	CYP2C9 inhib 70
C=CCNC(=O)c1onc(CSc2ccccc2CC)c1C(=O)O	CYP2C9 inhib 79.8
CC(C)C(NC(=O)CN1C(=O)c2ccccc2S1(=O)=O)C(C)C	none
Cc1c(C(=O)O)oc2ccc(S(=O)(=O)NCc3ccccc3)cc12	none
O=P(c1ccccc1)(c1ccccc1)C(c1ccco1)N1CCOCC1 (stereo unspecified)	none
CC(CN1CCCCC1)OC(=O)c1cc2ccccc2o1 (stereo unspecified)	none
COc1ccc(/C(N)=N/OC(=O)Cc2ccc(OC)c(OC)c2)cc1	CYP2C9 inhib 64.9
COc1ccc(-c2nnc(SC(C)C(=O)Nc3nccs3)n2Cc2ccccc2)cc1OC (stereo unspecified)	CYP2C9 inhib 56.3
COc1ccc(C(CNC(=O)c2ccc3c(c2)C(=O)N(CCC(C)C)C3=O)N2CCOCC2)cc1 (stereo unspecified)	CYP2C9 inhib 88, CYP2C19 inhib 88
CCCCn1c(SCC(=O)NCc2ccco2)nnc1-c1ccco1	none
O=C(NC(Cc1ccccc1)C(=O)OCC(=O)N1CCc2ccccc21)c1ccco1 (stereo unspecified)	none
COCC(C)NC(=O)C1CC(c2cccc(Br)c2)=NO1 (stereo unspecified)	CYP2C9 act 2.1
COC(=O)c1cccc(NC(=O)Cn2cnc3ccccc3c2=O)c1	CYP2C9 inhib 98, CYP2C19 inhib 75
C#CC(CC)(CC)NC(=O)c1c(C)noc1C	none
COc1ccc(-c2nnn(CC(=O)N(Cc3cccs3)C(C)C(=O)NCCC(C)C)n2)cc1OC (stereo unspecified)	none
Nc1ccc(N2CCCCCC2)cc1	CYP2C19 inhib 64.0
CC(=O)Nc1ccc2c(c1)OCCO2	none
COc1ccccc1C(=O)N1CCN=C1c1ccccc1	none
Cc1ccc(-c2nc3sc4c(c3c(=O)n2N)CCCC4)cc1	CYP2C9 inhib 58
COc1ccc(OC)c(C(=O)COC(=O)C2CC3CCCC(C2)C3=O)c1 (stereo unspecified)	CYP2C19 inhib 50.5
CCOC(=O)c1cn(-c2nc(-c3ccc(Cl)cc3)cs2)c2c(F)c(N3CC(C)OC(C)C3)c(F)cc2c1=O (stereo unspecified)	none
CC(=O)Nc1ccc(NC(=O)C(C)OC(=O)CN(C)S(=O)(=O)c2ccc(Cl)cc2)cc1 (stereo unspecified)	CYP2C9 inhib 60.3, CYP2C19 inhib 75.3
CS(=O)(=O)N(CC(=O)Nc1cc(Cl)ccc1Cl)c1ccccc1Cl	CYP2C9 inhib 77.1, CYP2C19 inhib 95.6
O=C(NCc1cccs1)C1CCCN(S(=O)(=O)c2cccc3cccnc23)C1 (stereo unspecified)	CYP2C9 act 4.2
CC(=O)Nc1cccc(C(=O)N2CCN(Cc3ccccc3)CC2)c1	CYP2C19 inhib 96
FC(F)(F)c1cc(-c2ccco2)nc(NCc2cccnc2)n1	CYP2C9 inhib 65.7, CYP2C19 inhib 84.9
COc1ccc(F)cc1S(=O)(=O)Nc1ccc2c(c1)OCCO2	none
Fc1cc2ncn(Cc3ccccc3)c2cc1F	none
C=CCn1c(=O)c2ccccc2n2c(SCc3cc(=O)n4ccsc4n3)nnc12	none
